Experimental data reported in the supplement of paper PMC8975748.

What was measured:
[1] = test system: Saccharomyces cerevisiae BY4741 SeMeCo community; test: z-score of prototroph abundance vs DMSO median; higher = larger share of this subpopulation than in DMSO controls; conditions: 10 µM; 24 h; SM minimal medium; subpopulation (auxotrophy): Prototroph
Summary of the method: (§1)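 A Saccharomyces cerevisiae BY4741 community carried four plasmids, each restoring one auxotrophy and encoding a distinct fluorescent protein. It was pre-grown overnight to OD600 1.0, diluted to 0.3, and 70 µl was added to 384-well plates acoustically predosed with library drugs (10 µM final), then grown 24 h in minimal SM medium. Cells were paraformaldehyde-fixed and imaged by automated confocal microscopy, with single-auxotroph fluorescent strains setting thresholds and autofluorescence correction. Each subpopulation's abundance was scored as a z-score against the vehicle-well median.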

[2] = test system: Saccharomyces cerevisiae BY4741 SeMeCo community; test: z-score of subpopulation abundance vs DMSO median, subpopulation auxotrophic for M; higher = larger share of this subpopulation than in DMSO controls; conditions: 10 µM; 24 h; SM minimal medium; subpopulation (auxotrophy): M
Summary of the method: as §1

[3] = test system: Saccharomyces cerevisiae BY4741 SeMeCo community; test: z-score of subpopulation abundance vs DMSO median, subpopulation auxotrophic for L; higher = larger share of this subpopulation than in DMSO controls; conditions: 10 µM; 24 h; SM minimal medium; subpopulation (auxotrophy): L
Summary of the method: as §1

[4] = test system: Saccharomyces cerevisiae BY4741 SeMeCo community; test: z-score of subpopulation abundance vs DMSO median, subpopulation auxotrophic for U; higher = larger share of this subpopulation than in DMSO controls; conditions: 10 µM; 24 h; SM minimal medium; subpopulation (auxotrophy): U
Summary of the method: as §1

[5] = test system: Saccharomyces cerevisiae BY4741 SeMeCo community; test: z-score of subpopulation abundance vs DMSO median, subpopulation auxotrophic for LU; higher = larger share of this subpopulation than in DMSO controls; conditions: 10 µM; 24 h; SM minimal medium; subpopulation (auxotrophy): LU
Summary of the method: as §1

[6] = test system: Saccharomyces cerevisiae BY4741 SeMeCo community; test: z-score of subpopulation abundance vs DMSO median, subpopulation auxotrophic for LM; higher = larger share of this subpopulation than in DMSO controls; conditions: 10 µM; 24 h; SM minimal medium; subpopulation (auxotrophy): LM
Summary of the method: as §1

[7] = test system: Saccharomyces cerevisiae BY4741 SeMeCo community; test: z-score of subpopulation abundance vs DMSO median, subpopulation auxotrophic for HM; higher = larger share of this subpopulation than in DMSO controls; conditions: 10 µM; 24 h; SM minimal medium; subpopulation (auxotrophy): HM
Summary of the method: as §1

[8] = test system: Saccharomyces cerevisiae BY4741 SeMeCo community; test: z-score of subpopulation abundance vs DMSO median, subpopulation auxotrophic for HU; higher = larger share of this subpopulation than in DMSO controls; conditions: 10 µM; 24 h; SM minimal medium; subpopulation (auxotrophy): HU
Summary of the method: as §1

[9] = test system: Saccharomyces cerevisiae BY4741 SeMeCo community; test: z-score of subpopulation abundance vs DMSO median, subpopulation auxotrophic for UM; higher = larger share of this subpopulation than in DMSO controls; conditions: 10 µM; 24 h; SM minimal medium; subpopulation (auxotrophy): UM
Summary of the method: as §1

[10] = test system: Saccharomyces cerevisiae BY4741 SeMeCo community; test: z-score of subpopulation abundance vs DMSO median, subpopulation auxotrophic for HL; higher = larger share of this subpopulation than in DMSO controls; conditions: 10 µM; 24 h; SM minimal medium; subpopulation (auxotrophy): HL
Summary of the method: as §1

[11] = test system: Saccharomyces cerevisiae BY4741 SeMeCo community; test: z-score of subpopulation abundance vs DMSO median, subpopulation auxotrophic for HLU; higher = larger share of this subpopulation than in DMSO controls; conditions: 10 µM; 24 h; SM minimal medium; subpopulation (auxotrophy): HLU
Summary of the method: as §1

[12] = test system: Saccharomyces cerevisiae BY4741 SeMeCo community; test: z-score of subpopulation abundance vs DMSO median, subpopulation auxotrophic for HLM; higher = larger share of this subpopulation than in DMSO controls; conditions: 10 µM; 24 h; SM minimal medium; subpopulation (auxotrophy): HLM
Summary of the method: as §1

[13] = test system: Saccharomyces cerevisiae BY4741 SeMeCo community; test: z-score of subpopulation abundance vs DMSO median, subpopulation auxotrophic for HUM; higher = larger share of this subpopulation than in DMSO controls; conditions: 10 µM; 24 h; SM minimal medium; subpopulation (auxotrophy): HUM
Summary of the method: as §1

[14] = test system: Saccharomyces cerevisiae BY4741 SeMeCo community; test: z-score of subpopulation abundance vs DMSO median, subpopulation auxotrophic for LUM; higher = larger share of this subpopulation than in DMSO controls; conditions: 10 µM; 24 h; SM minimal medium; subpopulation (auxotrophy): LUM
Summary of the method: as §1

[15] = test system: Saccharomyces cerevisiae BY4741 SeMeCo community; test: z-score of subpopulation abundance vs DMSO median, subpopulation auxotrophic for HLUM; higher = larger share of this subpopulation than in DMSO controls; conditions: 10 µM; 24 h; SM minimal medium; subpopulation (auxotrophy): HLUM
Summary of the method: as §1

[16] = test system: Saccharomyces cerevisiae BY4741 SeMeCo community; test: z-score of subpopulation abundance vs DMSO median, subpopulation auxotrophic for H; higher = larger share of this subpopulation than in DMSO controls; conditions: 10 µM; 24 h; SM minimal medium; subpopulation (auxotrophy): H
Summary of the method: as §1

Row | SMILES | z-score of prototroph abundance [1] | z-score of subpopulation abundance [2] | z-score of subpopulation abundance [3] | z-score of subpopulation abundance [4] | z-score of subpopulation abundance [5] | z-score of subpopulation abundance [6] | z-score of subpopulation abundance [7] | z-score of subpopulation abundance [8] | z-score of subpopulation abundance [9] | z-score of subpopulation abundance [10] | z-score of subpopulation abundance [11] | z-score of subpopulation abundance [12] | z-score of subpopulation abundance [13] | z-score of subpopulation abundance [14] | z-score of subpopulation abundance [15] | z-score of subpopulation abundance [16]
1 | CC[C@H]1OC(=O)[C@H](C)[C@@H](O[C@H]2C[C@@](C)(OC)[C@@H](O)[C@H](C)O2)[C@H](C)[C@@H](O[C@@H]2O[C@H](C)C[C@H](N(C)C)[C@H]2O)[C@](C)(O)C[C@@H](C)[C@@H]2N[C@@H](COCCOC)O[C@H]([C@H]2C)[C@]1(C)O [Dirithromycin] | 0.11 | 0.26 | 0.38 | 0.26 | 0.32 | 0.49 | -0.53 | -0.26 | -0.05 | -0.09 | -0.71 | -0.77 | -0.1 | 0.3 | -0.46 | 
2 | O=c1ccn(C2CC(O)C(CO)O2)c(=O)[nH]1 (stereo not given) [2-deoxyuridine] | 0.08 | 0.17 | 1.75 | -1.16 | 0.31 | 0.89 | 0.04 | -1.08 | -0.82 | 1.21 | 0.49 | 0.54 | -0.27 | 0.23 | 0.04 | 0.07
3 | COCC(=O)Nc1cc(Sc2ccccc2)ccc1N=C(NC(=O)OC)NC(=O)OC [Febantel] | -0.31 | 1.45 | -0.03 | -1.73 | -0.37 | 0.89 | 1.62 | -0.73 |  | 1.03 | -0.05 | 0.64 | -0.11 |  | -0.82 | 0.91
4 | Cc1cc(C)nc(NS(=O)(=O)c2ccc(N)cc2)n1 [Sulfamethazine] | 0 | 0.92 | 0.4 |  | -0.83 | 0.84 | 0.43 | -0.43 | -0.43 | -0.28 | 0.31 | 0.59 | -0.1 | -0.16 | 0.42 | 0.21
5 | CC(=O)O[C@H]1C[C@@]2(C)[C@@H](C[C@@H](O)[C@H]3[C@@]4(C)CC[C@@H](O)[C@@H](C)[C@@H]4CC[C@@]32C)/C1=C(\CCC=C(C)C)C(=O)O [Fusidate Sodium] | -0.65 | 0 | -0.11 |  | 0.21 | -0.02 | 0.57 | 2 | -0.27 | 1.13 | 1.2 | 1.04 | 1.17 |  | -0.08 | 1.44
6 | O=C1C(=O)c2ccccc2C(O)=C1C1CCC(c2ccc(Cl)cc2)CC1 (stereo not given) [Atovaquone] | -0.82 | -0.46 | 1.54 | -0.2 | 0.47 | 1.39 | 0.9 | 0.94 | 0.03 | 1.12 | 1.94 | 0.84 | 0.71 | 1.22 | 0.68 | 1.46
7 | C[C@H]1c2cccc(O)c2C(O)=C2C(=O)[C@]3(O)C(O)=C(C(N)=O)C(=O)[C@@H](N(C)C)[C@@H]3[C@@H](O)[C@@H]21 [Doxycycline] | 1.27 | 0.04 | -0.26 | -0.63 | -0.52 | -0.26 | -0.76 | -1.25 | -1.44 | -0.31 | -0.24 | -0.1 | -1.21 | -0.15 | 0.32 | 
